Source: PubChem BioAssay (NCATS)
A number with no mark means an inactive call. Records with an inconclusive call do not appear. Activity calls are given as the source filed them. Unless noted, calls come from the whole dose curve; as a rule, active = well fitted curve in either direction with a large enough effect (not every such curve was filed as active); inconclusive = small, poorly fitted or top-dose-only effect, or another doubt; inactive = flat fitted curve, though single readings scatter.

Key:
[1] = molecular target: Lysosomal acid glucosylceramidase (Homo sapiens) (UniProt P04062); test: Glucocerebrosidase-p2 (AID 348; in the data active = potency below about 10 µM; note: potency is the fitted concentration of half-maximal effect); settings: purified GBA, blue fluorogenic substrate, 40 min
Sequence of Lysosomal acid glucosylceramidase (Homo sapiens) (P04062 whole entry, looked up): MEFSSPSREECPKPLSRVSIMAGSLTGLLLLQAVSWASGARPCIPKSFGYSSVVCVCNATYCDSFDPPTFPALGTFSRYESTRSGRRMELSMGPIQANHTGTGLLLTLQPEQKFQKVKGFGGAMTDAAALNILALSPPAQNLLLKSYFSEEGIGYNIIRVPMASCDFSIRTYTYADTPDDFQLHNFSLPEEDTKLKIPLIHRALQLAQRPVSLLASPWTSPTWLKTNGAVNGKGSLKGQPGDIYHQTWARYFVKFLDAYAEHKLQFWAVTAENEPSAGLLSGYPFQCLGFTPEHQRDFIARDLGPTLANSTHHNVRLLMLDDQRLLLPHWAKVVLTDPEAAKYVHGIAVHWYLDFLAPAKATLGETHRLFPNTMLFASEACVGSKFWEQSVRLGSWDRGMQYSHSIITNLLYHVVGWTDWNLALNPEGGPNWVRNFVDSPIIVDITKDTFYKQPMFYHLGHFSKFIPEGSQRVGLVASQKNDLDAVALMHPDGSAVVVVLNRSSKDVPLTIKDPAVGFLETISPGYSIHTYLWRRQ
Summary of the method: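 Compounds titrated from 0.6 nM upwards against 0.2 nM enzyme in pH 5.9 citric acid/KH2PO4, taurocholate, tween-20; blue fluorogenic substrate 80 uM, 40 min room temperature, stopped and read Ex 365/Em 440 for AC50.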

[2] = AP1 Signaling Pathway (AID 357); settings: ME-180 AP-1-bla reporter, EGF-induced, beta-lactamase ratio, 5 h; at 7.69 µM (top of the series) unless noted;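 note: ME-180 reporter cells stimulated with EGF at its EC50 level; % is set by controls: 0 for no effect and ±100 for the full control effect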
Summary of the method: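 Read-out was the 460nm/530nm emission ratio (excitation 405nm) after CCF4 loading for 2.5 hours at room temperature. Cells carried an AP-1-driven beta-lactamase reporter, were stimulated with EC50 EGF plus compound for 5 hours, and AC50 values came from titrations.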

[3] = molecular target: Cytochrome P450 1A2 (Homo sapiens) (UniProt P05177); test: p450-cyp1a2 (AID 410; calls by dose curve; note: potency is the fitted concentration of half-maximal effect;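 for activity change, negative = inhibition: -100% = full effect of reference inhibitor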); settings: recombinant CYP1A2, luciferin-ME demethylation, luminescence; series mostly up to 57 µM
Sequence of Cytochrome P450 1A2 (Homo sapiens) (P05177 whole entry, looked up): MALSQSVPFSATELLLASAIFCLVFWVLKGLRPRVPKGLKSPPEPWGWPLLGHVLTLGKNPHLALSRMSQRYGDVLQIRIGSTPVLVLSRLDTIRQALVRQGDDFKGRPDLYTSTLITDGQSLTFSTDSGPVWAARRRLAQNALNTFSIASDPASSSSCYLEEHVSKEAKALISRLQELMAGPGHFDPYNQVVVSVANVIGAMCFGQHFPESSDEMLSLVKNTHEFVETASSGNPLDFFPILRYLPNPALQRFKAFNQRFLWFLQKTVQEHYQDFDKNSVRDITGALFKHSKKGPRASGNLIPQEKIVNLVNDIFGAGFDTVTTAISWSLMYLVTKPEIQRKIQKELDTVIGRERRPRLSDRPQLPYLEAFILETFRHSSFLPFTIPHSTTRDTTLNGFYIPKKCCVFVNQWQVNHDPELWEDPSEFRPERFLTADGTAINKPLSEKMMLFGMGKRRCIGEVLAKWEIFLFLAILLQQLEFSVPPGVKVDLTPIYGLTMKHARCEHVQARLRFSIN
Summary of the method: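 Human CYP1A2 (20nM) demethylated Luciferin-ME at its Km (100uM) in 100mM KPO4. After 10 min compound preincubation, NADPH regeneration ran the reaction 60 min at room temperature. Luciferin was read by luminescence, normalized to 57 uM furafylline.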

[4] = Stat Signaling Pathway (AID 446); settings: ME-180 SIE beta-lactamase reporter, IL-6 stimulated, 5 h; at 7.69 µM (top of the series) unless noted;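 note: ME-180 cervical cancer cells given 40 pM IL-6 alongside compound; SIE-controlled beta-lactamase reporter measured as 460/530 nm FRET emission ratio; % is set by controls: 0 for no effect and ±100 for the full control effect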
Summary of the method: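 Screening format detects activators and inhibitors alike: ME-180 SIE-bla cells stimulated at 40 pM IL-6 for 5 hrs with compound, then dual-emission beta-lactamase read at 405 nm excitation.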

[5] = molecular target: Glucocorticoid receptor (Homo sapiens) (UniProt P04150); test: GR-EFC Redistribution (AID 451; calls by dose curve; note: potency is the fitted concentration of half-maximal effect); settings: CHO-K1 GR-EFC translocation, beta-gal luminescence, 2 h
Sequence of Glucocorticoid receptor (Homo sapiens) (P04150 whole entry, looked up, the tested form may be a part): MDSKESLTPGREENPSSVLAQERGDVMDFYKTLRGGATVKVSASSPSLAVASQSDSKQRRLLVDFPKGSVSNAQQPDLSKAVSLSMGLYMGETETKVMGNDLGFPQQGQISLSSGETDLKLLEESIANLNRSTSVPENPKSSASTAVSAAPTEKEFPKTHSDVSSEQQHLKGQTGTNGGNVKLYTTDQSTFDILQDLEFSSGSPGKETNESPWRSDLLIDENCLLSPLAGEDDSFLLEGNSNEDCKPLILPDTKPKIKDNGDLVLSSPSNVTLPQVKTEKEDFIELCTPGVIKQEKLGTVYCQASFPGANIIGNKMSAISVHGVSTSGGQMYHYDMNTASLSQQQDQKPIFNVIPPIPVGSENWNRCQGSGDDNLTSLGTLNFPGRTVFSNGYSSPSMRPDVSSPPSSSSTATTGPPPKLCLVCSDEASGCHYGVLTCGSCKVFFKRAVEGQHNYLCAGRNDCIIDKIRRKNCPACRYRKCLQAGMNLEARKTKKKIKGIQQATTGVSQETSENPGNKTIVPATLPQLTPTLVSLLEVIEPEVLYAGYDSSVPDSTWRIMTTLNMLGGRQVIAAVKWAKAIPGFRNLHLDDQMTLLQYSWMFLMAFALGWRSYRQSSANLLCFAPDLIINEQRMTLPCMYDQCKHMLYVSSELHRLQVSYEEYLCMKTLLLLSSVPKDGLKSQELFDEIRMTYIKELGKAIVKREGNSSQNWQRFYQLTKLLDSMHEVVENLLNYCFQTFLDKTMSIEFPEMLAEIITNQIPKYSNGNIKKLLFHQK
Summary of the method: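 CHO-K1 cells expressing nuclear EA and GR-ED fragments of b-gal; compounds titrated up to 46 uM final, 2 h at 37 C. GR nuclear translocation read as complemented b-gal luminescence after 1 h RT detection.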

[6] = molecular target: Mitogen-activated protein kinase 10 (Mus musculus) (UniProt Q61831); test: JNK3 AlphaScreen Assay (AID 530); settings: JNK3 lysate, c-Jun phosphorylation; series mostly up to 57.1 µM;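 note: kinase came from lysate of stimulated human HepG2 cells; signal reports phosphorylation of biotinylated GST-cJun 1-79 at Ser73 with 10 µM ATP; % is set by controls: 0 for no effect and ±100 for the full control effect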
Summary of the method: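 qHTS format: compounds tested as titrations against IL-1beta/TNF-alpha-activated HepG2 lysate JNK3 with biotin-GST-cJun substrate and 10 uM ATP at room temperature. Loss of anti-phospho-cJun AlphaScreen signal indicates inhibition.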

[7] = molecular target: 3',5'-cyclic-AMP phosphodiesterase 4B (Homo sapiens) (UniProt Q07343); test: qHTS Assay for Inhibitors of PDE-IV (AID 607; active = well fitted activation curve with a large enough effect in the main read-out, with a control signal flat, not every such curve was filed as active; note: % of control where 0% means no effect); settings: HEK293 ACTOne CNG channel cells, membrane potential fluorescence; series mostly up to 22.9 µM
Sequence of 3',5'-cyclic-AMP phosphodiesterase 4B (Homo sapiens) (Q07343 whole entry, looked up): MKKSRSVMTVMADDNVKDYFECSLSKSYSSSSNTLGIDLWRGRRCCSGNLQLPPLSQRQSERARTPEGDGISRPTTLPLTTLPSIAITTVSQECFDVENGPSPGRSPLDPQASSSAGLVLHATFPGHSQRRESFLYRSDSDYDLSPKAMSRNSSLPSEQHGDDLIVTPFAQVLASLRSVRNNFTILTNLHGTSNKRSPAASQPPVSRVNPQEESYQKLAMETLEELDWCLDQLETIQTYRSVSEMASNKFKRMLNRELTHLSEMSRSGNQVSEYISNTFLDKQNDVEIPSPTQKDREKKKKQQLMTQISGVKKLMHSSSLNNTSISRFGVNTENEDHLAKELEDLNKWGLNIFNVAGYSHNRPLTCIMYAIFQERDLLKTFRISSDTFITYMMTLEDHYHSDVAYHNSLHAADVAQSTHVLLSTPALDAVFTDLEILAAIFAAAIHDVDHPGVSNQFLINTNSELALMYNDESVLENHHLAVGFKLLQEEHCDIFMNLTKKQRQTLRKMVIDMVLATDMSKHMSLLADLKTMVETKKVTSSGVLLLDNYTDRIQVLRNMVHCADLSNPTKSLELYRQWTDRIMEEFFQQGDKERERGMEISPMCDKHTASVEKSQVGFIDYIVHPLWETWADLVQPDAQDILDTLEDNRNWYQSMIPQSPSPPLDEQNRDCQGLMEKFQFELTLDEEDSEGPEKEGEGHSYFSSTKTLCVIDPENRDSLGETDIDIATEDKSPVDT
Summary of the method: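 The readout is membrane depolarisation from a cAMP-sensing CNG channel, detected with a potential dye at ex 535/em 590. Cells were HEK293-derived (endogenous PDE-IV) at 1000 cells/well, titrated up to 22.9 uM final.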

[8] = molecular target: Cytochrome P450 3A4 (Homo sapiens) (UniProt P08684); test: qHTS Assay for Activators of Cytochrome P450 3A4 (AID 885; active = well fitted curve in the direction sought with a large enough effect; an effect the other way counts as inactive or inconclusive; note: nearly all actives have a fitted effect of over 65% in size; note: potency is the fitted concentration of half-maximal effect); settings: recombinant CYP3A4, Luciferin-PPXE luminescence, 60 min; series mostly up to 57.1 µM
Sequence of Cytochrome P450 3A4 (Homo sapiens) (P08684 whole entry, looked up): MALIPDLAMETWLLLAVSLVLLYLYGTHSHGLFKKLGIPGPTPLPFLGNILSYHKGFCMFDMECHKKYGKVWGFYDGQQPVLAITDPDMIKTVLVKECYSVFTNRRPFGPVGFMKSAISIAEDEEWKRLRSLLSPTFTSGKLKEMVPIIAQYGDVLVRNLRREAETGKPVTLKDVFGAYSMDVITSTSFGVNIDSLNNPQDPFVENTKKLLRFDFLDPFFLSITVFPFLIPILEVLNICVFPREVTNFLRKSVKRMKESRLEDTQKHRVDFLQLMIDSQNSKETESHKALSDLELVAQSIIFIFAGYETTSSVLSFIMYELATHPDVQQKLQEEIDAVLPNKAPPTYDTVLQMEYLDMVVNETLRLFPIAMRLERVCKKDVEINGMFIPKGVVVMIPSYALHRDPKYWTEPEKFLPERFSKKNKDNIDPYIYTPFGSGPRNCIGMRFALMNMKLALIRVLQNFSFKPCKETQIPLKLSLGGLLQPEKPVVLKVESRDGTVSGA
Summary of the method: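 Steps: enzyme/substrate mix dispensed; compound added, 10 min RT; NADPH regeneration solution added, 60 min RT; luciferin detection buffer stops reaction; 20 min later luminescence measured.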

[9] = qHTS Assay for Identification of Small Molecule Agonists for Hypoxia Response Element Signaling Pathway (AID 914; active = well fitted activation curve with a large enough effect in the signal ratio, with a control signal flat, not every such curve was filed as active; the % refers to the signal ratio; note: % of control where 0% means no effect); settings: ME-180 (cervical carcinoma) HRE-bla reporter, beta-lactamase ratio, CoCl2, 17 h; activation: active compounds read high
Summary of the method: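 Reporter activity (beta-lactamase, CCF4 460nm/530nm ratio) in HRE-bla ME-180 cells is recorded after 17 h compound exposure with EC50 CoCl2 at 37 degrees Celsius. AC50 values come from titration data.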

[10] = Primary qHTS for small molecule stabilizers of the endoplasmic reticulum resident proteome: Secreted ER Calcium Modulated Protein (SERCaMP) assay (AID 1508630; active = well fitted curve in the direction sought with a large enough effect; an effect the other way counts as inactive or inconclusive; note: % is set by controls: 0 for no effect and ±100 for the full control effect); settings: SH-SY5Y GLuc-SERCaMP (Gaussia luciferase released on ER calcium loss) secretion, thapsigargin, luminescence; series mostly up to 38.4 µM
Summary of the method: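 GLuc-SERCaMP-expressing SH-SY5Y cells, pretreated 16 h with compound, are challenged with thapsigargin to empty ER calcium stores; after 4 h, coelenterazine is added directly to the medium and luminescence is imaged.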

[11] = molecular target: Cytochrome P450 2C9 (Homo sapiens) (UniProt P11712); test: qHTS Assay for Inhibitors and Substrates of Cytochrome P450 2C9 (AID 883; active = well fitted curve in the direction sought with a large enough effect; an effect the other way counts as inactive or inconclusive; note: potency is the fitted concentration of half-maximal effect; nearly all actives have a fitted effect of over 60% in size); settings: recombinant CYP2C9, luciferin-H luminescence, 60 min; series mostly up to 57.1 µM
Sequence of Cytochrome P450 2C9 (Homo sapiens) (P11712 whole entry, looked up): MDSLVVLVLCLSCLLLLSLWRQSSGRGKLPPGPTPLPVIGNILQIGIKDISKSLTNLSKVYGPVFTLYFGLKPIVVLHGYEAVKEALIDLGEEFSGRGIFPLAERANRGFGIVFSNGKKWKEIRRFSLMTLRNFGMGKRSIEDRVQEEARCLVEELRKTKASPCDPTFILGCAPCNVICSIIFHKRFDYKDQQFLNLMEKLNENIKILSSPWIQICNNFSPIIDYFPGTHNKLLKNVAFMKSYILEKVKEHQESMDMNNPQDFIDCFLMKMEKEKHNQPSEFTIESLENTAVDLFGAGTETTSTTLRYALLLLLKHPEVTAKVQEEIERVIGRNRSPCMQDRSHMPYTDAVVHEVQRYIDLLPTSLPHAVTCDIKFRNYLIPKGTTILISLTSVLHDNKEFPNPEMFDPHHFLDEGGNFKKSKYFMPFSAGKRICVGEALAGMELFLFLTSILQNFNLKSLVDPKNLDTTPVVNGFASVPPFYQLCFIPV
Summary of the method: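 Human CYP2C9 (10nM) with Luciferin-H at 100uM (its KM) in 25mM KPO4; compound preincubated 10 min at 37C, then NADPH regeneration for 60 min at 37C. Luciferin read by luminescence after detection reagent; normalized to 57uM sulphaphenazole as full inhibition.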

[12] = molecular target: Cytochrome P450 2D6 (Homo sapiens) (UniProt P10635); test: qHTS Assay for Inhibitors and Substrates of Cytochrome P450 2D6 (AID 891; active = well fitted curve in the direction sought with a large enough effect; an effect the other way counts as inactive or inconclusive; note: potency is the fitted concentration of half-maximal effect; nearly all actives have a fitted effect of over 60% in size); settings: recombinant CYP2D6, luciferin-ME EGE luminescence; series mostly up to 57.1 µM
Sequence of Cytochrome P450 2D6 (Homo sapiens) (P10635 whole entry, looked up): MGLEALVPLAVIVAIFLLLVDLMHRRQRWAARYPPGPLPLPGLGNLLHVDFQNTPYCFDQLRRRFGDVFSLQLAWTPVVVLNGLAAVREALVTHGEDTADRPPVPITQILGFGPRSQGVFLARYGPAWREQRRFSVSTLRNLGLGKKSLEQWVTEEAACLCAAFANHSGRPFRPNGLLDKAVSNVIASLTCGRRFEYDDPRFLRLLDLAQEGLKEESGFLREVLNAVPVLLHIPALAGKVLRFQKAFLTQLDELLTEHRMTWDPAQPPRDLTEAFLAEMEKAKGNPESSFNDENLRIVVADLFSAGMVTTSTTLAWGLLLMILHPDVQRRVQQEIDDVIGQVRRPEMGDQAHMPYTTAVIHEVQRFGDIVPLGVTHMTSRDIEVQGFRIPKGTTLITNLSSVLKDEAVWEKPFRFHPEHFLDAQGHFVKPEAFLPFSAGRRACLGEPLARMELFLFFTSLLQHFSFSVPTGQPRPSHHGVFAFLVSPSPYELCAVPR
Summary of the method: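 Human CYP2D6 (5 nM) with 30 uM Luciferin-ME EGE (at Km) in 100 mM KPO4, compound preincubated 10 min, then NADPH regeneration system for 60 min at room temperature. Luciferin read by luminescence; normalized to 1.43 uM quinidine.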

[13] = molecular target: Cytochrome P450 3A4 (Homo sapiens) (UniProt P08684); test: qHTS Assay for Inhibitors and Substrates of Cytochrome P450 3A4 (AID 884; active = well fitted curve in the direction sought with a large enough effect; an effect the other way counts as inactive or inconclusive; note: nearly all actives have a fitted effect of over 50% in size; note: potency is the fitted concentration of half-maximal effect); settings: recombinant CYP3A4, Luciferin-PPXE luminescence; series mostly up to 57.1 µM
Summary of the method: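 20 nM human CYP3A4 with 25 uM Luciferin-PPXE (at KM) in 200 mM KPO4, preincubated 10 min with compound; NADPH regeneration started a 60 min RT reaction. Luciferin detected by luminescence, normalized to 57 uM ketoconazole as full inhibition.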

[14] = NFAT Signaling Pathway (AID 444); settings: Jurkat NFAT-bla M1, carbachol, beta-lactamase ratio, 5 h; at 7.69 µM (top of the series) unless noted
Summary of the method: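 Jurkat cells with NFAT-driven β-lactamase reporter and co-expressed M1 receptor, stimulated with carbachol (final 1 uM, ~EC50), compound titration, 5 h at 37 °C. CCF4 loaded 1 h at RT; 460/530 nm ratio gave %activity and AC50.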

[15] = molecular target: Glucocorticoid receptor (Homo sapiens) (UniProt P04150); test: GR-GFP Redistribution (AID 450;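 active = compounds whose dose series gives a full or clear partial fitted curve of increased nuclear translocation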; note: potency is the fitted concentration of half-maximal effect); settings: U2OS GR-GFP nuclear translocation, laser cytometry, 2 h

Row | SMILES | Potency [1] [µM] | activity change, negative = inhibition [2] [%] | Potency [3] | activity, negative = inhibition [4] [%] | Potency [5] [µM] | Potency [6] | Potency [7] | Potency [8] | activation [9] [%] | outcome [10] | Potency [11] | Potency [12] | Potency [13] | activity change, negative = inhibition [14] [%] | Potency [15] [µM]
1 | N#Cc1cccc(NC(=O)N2CCCC3(CCN(C(=O)c4csnn4)CC3)C2)c1 | > 11.4 | 6.7 | inactive | -0.264 | > 46 | inactive | inactive | inactive | -5.53 | inactive | – | – | – | – | –
2 | CC(C)NC(=O)N1CCC2(CC1)CCN(C(=O)c1cccn1C)CC2 | > 11.4 | 15.2 | inactive | 2.35 | > 46 | inactive | inactive | – | – | inactive | – | – | – | – | –
3 | O=C(c1cccc(F)c1)N1CCC2(CCCN(Cc3ccncc3)C2)CC1 | > 11.4 | -4.41 | 15.8 µM (active) | -4.85 | > 46 | inactive | inactive | inactive | – | inactive | 0.631 µM (active) | 7.94 µM (active) | – | – | –
4 | COC(=O)N1CCC2(CC1)CCN(c1ccccn1)CC2 | > 11.4 | -8.66 | inactive | -8.24 | > 46 | inactive | inactive | 20 µM (active) | – | inactive | – | – | inactive | – | –
5 | COC(=O)N1CCC2(CCCN(Cc3ccccc3)C2)CC1 | > 11.4 | -5.44 | inactive | 2.77 | > 46 | inactive | – | – | 3.12 | inactive | – | – | – | – | –
6 | COc1ccc(Oc2ncc3nc(C)c(=O)n(CCc4ccccc4)c3n2)cc1 | > 11.4 | 18.2 | – | 2.93 | > 46 | inactive | – | – | – | inactive | – | – | – | 0.509 | > 9.22
7 | O=C(c1cc(C(F)(F)F)cc(C(F)(F)F)c1)N1CCC2(CCCN(Cc3ccncc3)C2)CC1 | > 11.4 | 7.96 | inactive | -3.11 | > 46 | inactive | inactive | inactive | – | inactive | – | – | – | – | –
8 | O=S(=O)(c1ccccc1)N1CCC2(CCN(Cc3ccncc3)CC2)CC1 | > 11.4 | -0.758 | inactive | 7.32 | – | inactive | inactive | inactive | – | inactive | – | – | 3.98 µM (active) | – | –
9 | O=C(c1ccncc1)N1CCC2(CCCN(Cc3ccccc3)C2)CC1 | > 11.4 | -9.7 | inactive | -8.26 | > 46 | inactive | inactive | inactive | – | inactive | – | – | – | – | –
10 | N#Cc1cccc(NC(=O)N2CCCC3(CCN(C(=O)c4cccc(F)c4)CC3)C2)c1 | > 11.4 | -6.98 | 12.6 µM (active) | -4.33 | > 46 | inactive | inactive | inactive | – | inactive | – | – | – | – | –
11 | COc1ccc(C(=O)N2CCC[C@@]3(CCN(Cc4ccccc4)C3)C2)cc1 | > 11.4 | 13 | 12.6 µM (active) | -4.24 | > 46 | inactive | inactive | inactive | – | inactive | – | 7.94 µM (active) | – | – | –
12 | COc1ccc(C(=O)N2CCC[C@@]3(CCN(Cc4ccccc4OC)C3)C2)cc1 | > 11.4 | 11.7 | – | 5.47 | > 46 | inactive | inactive | – | – | inactive | – | – | – | -18.6 | –
13 | COc1cccc(Cn2c(=O)c(-c3cc(F)cc(F)c3)nc3cnc(OC)nc32)c1 | > 11.4 | -16.9 | – | -4.81 | > 46 | inactive | inactive | – | – | inactive | – | – | – | -18.1 | > 9.22
14 | COc1ncc2nc(C)c(=O)n(Cc3cccs3)c2n1 | > 11.4 | -2.91 | – | -7.75 | > 46 | inactive | inactive | – | – | inactive | – | – | – | -7.05 | > 9.22
15 | COc1ccc(C(=O)N2CCC[C@@]3(CCN(C(=O)Nc4cccc(F)c4)C3)C2)cc1 | > 11.4 | -10.8 | – | -4.78 | > 46 | inactive | inactive | – | – | inactive | – | – | – | 2.1 | –
16 | COCCn1c(=O)c(C)nc2cnc(OCc3ccccc3)nc21 | > 11.4 | -16.6 | – | -9.48 | > 46 | inactive | inactive | – | – | inactive | – | – | – | -3.44 | > 9.22
17 | COc1cccc(Cn2c(=O)c(-c3cccc(Cl)c3)nc3cncnc32)c1 | > 11.4 | -20.4 | – | -8.57 | > 46 | – | inactive | – | – | inactive | – | – | – | -10.8 | > 9.22
